48 compounds from ChEMBL document CHEMBL1157539, “Thousands of chemical starting points for antimalarial lead identification” (Nature, 2010) can be followed below.

Holding throughout (type): functional
Assay [1] has as its system Plasmodium falciparum. The assay is described as follows: GSK_TCMDC: Inhibition of Plasmodium falciparum 3D7 in whole red blood cells, using parasite LDH activity as an index of growth. Test compounds present at 2uM.
In assay [2] the test system is Plasmodium falciparum. The assay can be described thus: GSK_TCMDC: Inhibition of Plasmodium falciparum Dd2 in whole red blood cells, using parasite LDH activity as an index of growth. Test compounds present at 2uM.
The test system of assay [3] is HepG2. The assay can be described thus: GSK_TCMDC: Percent inhibition of human HepG2 cell line. Test compounds present at 10uM.

Turning to `COc1ccc(NC(=O)c2cc(-c3ccc(NC(C)=O)cc3)cnc2N)cc1`, the Inhibition in assay [1] stood at 98%; in assay [2], 5%; in assay [3], 10%.

In the case of `CCOc1ccccc1CNc1nccc(NCCc2cn(C)c3ccccc23)n1`, the Inhibition in assay [1] worked out at 98%; in assay [2], 62%; in assay [3] it was 27%.

Turning to `CC(=O)Nc1ccc(CN2CCC(NC(=O)c3ccc(-c4cccc(OC(C)C)c4)s3)CC2)cc1.O=C(O)C(F)(F)F`, the Inhibition in assay [1] was 89%; in assay [2], 13%; in assay [3] it was 14%.

As for `O=C(Nc1ccc(Cl)cc1Cl)N[C@H]1CCN(CCCCCNC(=O)C2CC2c2ccc(Cl)c(Cl)c2)C1` (some centres undefined), the Inhibition in assay [1] was found to be 94%; in assay [2], 0%; in assay [3], 37%.

For `N#Cc1cccc(NC(=O)Nc2cccc(-c3ccc(-c4nc5cc(C(F)(F)F)ccc5[nH]4)cc3)c2)c1`, the Inhibition amounted to 100% in assay [1], 99% in assay [2] and 54% in assay [3].

With `O=C(NCc1cccs1)[C@H](Cc1ccccc1)Nc1ccnc(NCC2CCCCC2)n1.O=C(O)C(F)(F)F`, the Inhibition in assay [1] turned out to be 83%; in assay [2] it was 67%; in assay [3], 5%.

For `CN1CCN(c2ccc(-c3cccc(NC(=O)c4ccc5ccccc5c4)c3)nn2)CC1`, the Inhibition in assay [1] stood at 94%; in assay [2], 26%; in assay [3], 17%.

Regarding `COc1ccc2nccc([C@@H](O)CN3CCC(NC(=O)c4cc5ccccc5[nH]4)CC3)c2c1.CS(=O)(=O)O`, the Inhibition in assay [1] was 96%; in assay [2], 55%; in assay [3], 19%.

Regarding `COc1cc2nc(N(C)CC3COc4ccccc4O3)nc(N)c2cc1OC.Cl` (centres undefined), the Inhibition in assay [1] is on record as 94%; in assay [2] it was 26%; in assay [3] it was 11%.

For `Cc1cccc2nc(-c3cccc(-c4cccc(NC(=O)CCc5c[nH]cn5)c4)c3)[nH]c12`, the Inhibition in assay [1] is on record as 100%; in assay [2], 86%; in assay [3] it was 16%.

On to `COc1cccc(C=NNc2cc(C)nc3c(OC)cccc23)c1`, for which the results for the Inhibition in assay [1], in assay [2] and in assay [3] were 99%, 58% and 6%, respectively.

Turning to `CC(=O)Oc1cc(C)ccc1C1CCN(CCCCNC(=O)c2ccc(-c3ccc(C(F)(F)F)cc3)cc2)CC1`, the values for the Inhibition in assay [1], in assay [2] and in assay [3] were 100%, 94% and 54%, respectively.

On to `C[C@H](Cc1ccc(OCCCCCCCOc2ccc(C[C@@H](C)NC[C@H](O)c3cccc(Cl)c3)cc2)cc1)NC[C@H](O)c1cccc(Cl)c1.Cl`, for which the Inhibition in assay [1] was determined as 99%; in assay [2] it was 97%; in assay [3], 99%.

As for `COc1nc(NCC(C)C)nc(Oc2ccc(=O)n(Cc3ccccc3)n2)n1`, the Inhibition in assay [1] worked out at 97%; in assay [2], 93%; in assay [3], 1%.

As for `Cc1ccc(-c2cc3nc4c(c(NCCCn5ccnc5)n3n2)CCC4)cc1`, the Inhibition in assay [1] is recorded as 94%; in assay [2] it was 21%; in assay [3], 22%.

On to `COc1ccc(Cl)cc1N1CCN(CCCNC(=O)c2ccc(-c3nc4cc(Cl)c(Cl)cc4[nH]3)c(C)c2)CC1`, for which the Inhibition in assay [1] is reported as 100%; in assay [2] it was 0%; in assay [3] it was 4%.

In the case of `Cc1ccc(NC(=O)c2cccc(CN3CCCN(Cc4cccc(O)c4)CC3)c2)cc1.O=C(O)C(F)(F)F`, the results for the Inhibition in assay [1], in assay [2] and in assay [3] were 82%, 3% and 22%, respectively.

Turning to `CC(C)COc1ccc(Cl)cc1Cc1ccc(-c2nc3cnc4ccccc4c3[nH]2)o1`, the Inhibition is 87% in assay [1], 26% in assay [2] and 21% in assay [3].

On to `COc1ccc2c(=O)c3ccc(OC)cc3[nH]c2c1`, for which the results for the Inhibition in assay [1], in assay [2] and in assay [3] were 93%, 75% and 12%, respectively.

With `Cc1cc(N[C@@H](CC(C)C)C(=O)NCCc2ccccc2)nc(NCCc2cccs2)n1.O=C(O)C(F)(F)F`, the Inhibition was 89% in assay [1], 16% in assay [2] and 0% in assay [3].

Consider `CCN(CC)CCNc1nc(C=Cc2ccc(Cl)cc2)nc2cc3ccccc3cc12`, for which the Inhibition in assay [1] stood at 100%; in assay [2] it was 99%; in assay [3], 83%.

With `COc1ccc(NC(=O)/C=C/c2ccc(-c3ccc(-c4noc(C)n4)cc3)cc2)cc1OCCN(C)C.O=C(O)C(=O)O`, the Inhibition in assay [1] is 81%; in assay [2] it was 31%; in assay [3] it was 14%.

With `Cl.N#Cc1ccc2c(c1)CN(CCC1CCC(NC(=O)c3cc4cnccc4[nH]3)CC1)CC2` (centres undefined), the Inhibition is reported as 97% in assay [1], 28% in assay [2] and 13% in assay [3].

`CCNc1cc(C(=O)N[C@@H](Cc2ccccc2)[C@H](O)CNCc2ccc3c(c2)OCCO3)cc(N2CCCCS2(=O)=O)c1.O=CO`: the Inhibition amounted to 95% in assay [1], 45% in assay [2] and 0% in assay [3].

With `CCCC(CNCc1ccccc1)CNc1cc(=O)c2ccccc2[nH]1` (centres undefined), the values for the Inhibition in assay [1], in assay [2] and in assay [3] were 86%, 21% and 2%, respectively.

For `O=C(NC1CCCCC1)N(Cc1ccc(-c2ccc(CNC3CCCC3)cc2)cc1)C1CCN(Cc2ccccc2)CC1.O=C(O)C(F)(F)F`, the Inhibition is given as 99% in assay [1], 86% in assay [2] and 31% in assay [3].

As to `CCNc1cc(C(=O)N[C@@H](Cc2ccccc2)[C@H](O)CNCCc2ccccc2)cc(N2CCCCS2(=O)=O)c1.Cl`, the results for the Inhibition in assay [1], in assay [2] and in assay [3] were 98%, 91% and 14%, respectively.

With `Nc1c2c(nc3ccc(C(=O)Nc4ccccc4)cc13)CCCC2`, the results for the Inhibition in assay [1], in assay [2] and in assay [3] were 100%, 78% and 20%, respectively.

With `COc1ccccc1CNC(=O)C(=O)Nc1c(-c2ccccc2)[nH]c2ccccc12`, the values for the Inhibition in assay [1], in assay [2] and in assay [3] were 99%, 91% and 0%, respectively.

For the compound `CC(C)NCc1ccc(-c2cccc(NC(=O)c3cccc(C#N)c3)c2)cc1.O=C(O)C(F)(F)F`, the Inhibition in assay [1] is 100%; in assay [2], 78%; in assay [3] it was 9%.

Regarding `CC(C)(C(=O)Nc1ccc(N2CCC3(CCCN(CC4CC4)C3)CC2)c(Cl)c1)c1cccc(C(F)(F)F)c1`, the Inhibition in assay [1] is recorded as 92%; in assay [2], 0%; in assay [3], 27%.

Regarding `COc1cc(C)cc(CN2CCC(Cc3ccccc3)CC2)c1O`, the Inhibition stood at 97% in assay [1], 94% in assay [2] and 35% in assay [3].

`COc1c(C2CCN(CCCCNC(=O)c3ccc(C)c(-c4ccc(C(F)(F)F)cc4)c3)CC2)ccc2c1CCCC2`: the Inhibition came out at 86% in assay [1], 79% in assay [2] and 76% in assay [3].

As to `Cc1ccc(C2=NNC3(S2)C(=O)N(C)c2ccccc23)cc1` (centres undefined), the Inhibition came to 82% in assay [1], 12% in assay [2] and 36% in assay [3].

`CCOc1ccc(C(C)NC(=O)c2ccc(OC)c(Br)c2)cc1OCC` (centres undefined): the Inhibition came out at 100% in assay [1], 100% in assay [2] and 9% in assay [3].

Take `Cc1cc(N[C@@H](Cc2ccccc2)C(=O)NCc2cccc(F)c2)nc(NCCc2cccnc2)n1.O=C(O)C(F)(F)F`: the Inhibition came to 92% in assay [1], 40% in assay [2] and 18% in assay [3].

For `COc1c(C2CCN(CCCCNC(=O)c3ccc(-c4ccc(C#N)cc4)cc3)CC2)cc(Cl)c2c1CCCC2`, the values for the Inhibition in assay [1], in assay [2] and in assay [3] were 93%, 59% and 45%, respectively.

`O=C(Nc1ccc(-c2cccc(-c3nc4cc(F)ccc4[nH]3)c2)cc1)Nc1ccc(Cl)c(Cl)c1`: the Inhibition in assay [1] was 99%; in assay [2] it was 24%; in assay [3] it was 68%.

For `CC(C)NCc1ccc(-c2cccc(NC(=O)c3ccc(C#N)cc3)c2)cc1.O=C(O)C(F)(F)F`, the Inhibition came out at 100% in assay [1], 19% in assay [2] and 8% in assay [3].

For `Clc1ccc(/N=C(/NCCCCCCCN/C(=N\c2ccc(Cl)cc2)Nc2ccc(Cl)cc2)Nc2ccc(Cl)cc2)cc1`, the Inhibition in assay [1] came out at 100%; in assay [2], 99%; in assay [3] it was 100%.

On to `CC(=O)Nc1ccc(-c2nc3ccc(-c4nc5ccc(NC(C)=O)cc5[nH]4)cc3[nH]2)cc1`, for which the Inhibition in assay [1] is given as 99%; in assay [2], 99%; in assay [3], 0%.

Take `CCC(C)NS(=O)(=O)c1ccc2nc(Nc3cccc(SC)c3)n(C(C)C(C)C)c2c1` (centres undefined): the Inhibition came out at 94% in assay [1], 70% in assay [2] and 0% in assay [3].

As for `COc1ccc(CNC2CCN(C)CC2)cc1-c1ccc(S(=O)(=O)NCc2ccccc2)c(C)c1.O=C(O)C(F)(F)F`, the Inhibition in assay [1] came out at 100%; in assay [2] it was 98%; in assay [3], 81%.

Regarding `COc1nc(Nc2cccc(C)c2)nc(OC)n1`, the Inhibition was 94% in assay [1], 0% in assay [2] and 46% in assay [3].

For `Cc1cc(Nc2ccc(Oc3ccc(Cl)cc3)cc2)nc(N)n1`, the Inhibition in assay [1] worked out at 100%; in assay [2] it was 71%; in assay [3], 49%.

With `CN1CCCC1CCNCc1ccc(-c2ccc(CNCCc3ccccc3)cn2)cc1.O=C(O)C(F)(F)F` (centres undefined), the Inhibition in assay [1] amounted to 100%; in assay [2], 99%; in assay [3], 25%.

With `OC(CNCc1cccc(Oc2ccc(Cl)cc2)c1)c1cc(C(F)(F)F)cc(C(F)(F)F)c1` (centres undefined), the values for the Inhibition in assay [1], in assay [2] and in assay [3] were 99%, 100% and 0%, respectively.

Turning to `CCc1c(CCNCCc2cccc(CCNCCc3ccc(OC)c(OC)c3CC)c2)ccc(OC)c1OC.Cl`, the Inhibition in assay [1] was 81%; in assay [2], 67%; in assay [3], 100%.
